# From PubChem BioAssay (NCI)
# This is part of a sample that, as a whole, favours compounds with a hit. Of some 79,000 tested, about 15% had one in any assay. Values without a mark were called inactive. Active and inactive are the calls of the source. Rule as the data show it: active = growth inhibition above about 70%; inactive = the rest.
# Tests used:
# [1] = NCI Yeast Anticancer Drug Screen. Data for the mec2-1 strain (AID 157); details: S. cerevisiae mec2-1 strain, active compounds read high
# Method in brief: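 Each compound was tested on mec2-1 yeast, a strain altered in DNA damage repair or cell cycle control. Growth inhibition is reported relative to vehicle.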
# [2] = NCI Yeast Anticancer Drug Screen. Data for the rad14 strain (AID 159);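 also: 0% = growth of vehicle-treated control cultures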; details: S. cerevisiae rad14 strain growth inhibition, active compounds read high
# Method in brief: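 Here, inhibition of yeast growth was measured after compound exposure, using a strain with a genetic defect in DNA damage repair and vehicle-treated cultures as the reference.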
# [3] = NCI Yeast Anticancer Drug Screen. Data for the sgs1 mgt1 strain (AID 161);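 also: 0% = growth of cultures given vehicle only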; details: S. cerevisiae sgs1 mgt1 strain, active compounds read high
# Method in brief: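 Mutant yeast exposed to compound; growth scored against vehicle-only wells.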
# [4] = NCI Yeast Anticancer Drug Screen. Data for the CLN2oe strain (AID 163);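 also: 0% = growth of vehicle-only control cultures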; details: S. cerevisiae CLN2oe strain, active compounds read high
# Method in brief: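 First, the altered yeast strain was treated with each compound; second, its growth was measured; finally, inhibition was derived by comparison with vehicle controls.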
# [5] = NCI Yeast Anticancer Drug Screen. Data for the cln2 rad14 strain (AID 165);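 also: 0% = growth equal to vehicle treated cultures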; details: S. cerevisiae cln2 rad14 strain, active compounds read high
# Method in brief: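 Test compounds were added to cln2 rad14 yeast cultures; inhibition of growth was then determined by comparison with vehicle treatment.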
# [6] = NCI Yeast Anticancer Drug Screen. Data for the bub3 strain (AID 167); details: S. cerevisiae bub3 mutant strain, active compounds read high
# Method in brief: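 Whole-cell yeast assay. The mutant strain was incubated with compounds, and growth inhibition was determined by comparison with vehicle-treated cells.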
# [7] = NCI Yeast Anticancer Drug Screen. Data for the wt2 strain (AID 169);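 also: 0% = growth of vehicle-treated yeast cultures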; details: S. cerevisiae wt2 strain growth inhibition, active compounds read high
# Method in brief: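 The panel's yeast strains carry defined changes in DNA repair or cell cycle genes. Each strain is grown with compound, and growth loss is scored relative to vehicle.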
# [8] = NCI Yeast Anticancer Drug Screen. Data for the mlh1 strain (AID 171);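 also: 0% = growth of vehicle-treated control cultures of the same strain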; details: S. cerevisiae mlh1 strain growth inhibition, active compounds read high
# Method in brief: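 Inhibition values reflect reduced yeast growth in the presence of compound, referenced to vehicle controls, using a strain chosen for its alteration in DNA repair or cell cycle control.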
# [9] = NCI Yeast Anticancer Drug Screen. Data for the sgs1 strain (AID 173);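 also: 0% = growth of vehicle-only control cultures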; details: S. cerevisiae sgs1 mutant, active compounds read high
# Method in brief: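 Vehicle-treated cultures served as reference for growth inhibition of a yeast strain altered in DNA damage repair or cell cycle control after compound exposure.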
# [10] = NCI Yeast Anticancer Drug Screen. Data for the mlh1 rad18 strain (AID 175); details: S. cerevisiae mlh1 rad18 strain growth inhibition, active compounds read high
# Method in brief: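 Inhibition values reflect reduced growth of mutant yeast versus vehicle-treated controls following compound exposure; the mutations affect DNA damage repair.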
# [11] = NCI Yeast Anticancer Drug Screen. Data for the rad18 strain (AID 177); details: S. cerevisiae rad18 mutant growth inhibition, active compounds read high
# Method in brief: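 Steps: expose repair-mutant yeast to compound; measure growth; express as inhibition relative to vehicle control.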
# [12] = NCI Yeast Anticancer Drug Screen. Data for the rad52 strain (AID 147);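 also: 0% = growth of vehicle-treated control cultures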; details: S. cerevisiae rad52 mutant growth inhibition, active compounds read high
# Method in brief: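 Inhibition of yeast growth, referenced to vehicle controls, was the measured output for a strain with defective DNA damage repair.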
# [13] = NCI Yeast Anticancer Drug Screen. Data for the wt1 strain (AID 149);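 also: 0% = growth of vehicle-treated wt1 cultures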; details: S. cerevisiae wt1 strain (SPY 50644) growth inhibition, active compounds read high
# Method in brief: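 Measured: growth of wt1 yeast under compound versus vehicle treatment, reported as inhibition.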
# [14] = NCI Yeast Anticancer Drug Screen. Data for the rad50EPP+ strain (AID 151);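 also: 0% = growth of vehicle-treated control cultures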; details: S. cerevisiae rad50 mutant strain, active compounds read high
# Method in brief: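 Genetically defined yeast (rad50EPP+, DNA damage repair alteration) is grown with compound, and inhibition of growth is expressed relative to vehicle-treated controls.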
# [15] = NCI Yeast Anticancer Drug Screen. Data for the mgt1 strain (AID 153); details: S. cerevisiae mgt1 mutant growth inhibition, active compounds read high
# Method in brief: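 In the mgt1 strain, test compounds were added and growth inhibition was determined relative to vehicle-treated controls.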
# [16] = NCI Yeast Anticancer Drug Screen. Data for the rad50 strain (AID 155);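 also: 0% = growth of vehicle-only cultures of the same strain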; details: S. cerevisiae rad50 strain growth inhibition, active compounds read high
# Method in brief: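 Growth of the mutant yeast was measured after compound exposure and referenced to vehicle-treated cultures.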
# [17] = at 5.0 µM (retest, dose inferred, filed as 0.5)
# [18] = at 50.0 µM (retest, dose inferred, filed as 5.0)
compound,measurement,setting,value
O=C(NC(=S)Nc1ccccn1)c1ccccc1,growth inhibition,[1]; [17],100% (active)
same,growth inhibition,[1]; at 11.0 µM,-51%
same,growth inhibition,[1]; at 33.0 µM,-54%
same,growth inhibition,[1]; [18],100% (active)
same,growth inhibition,[1]; at 50.0 µM,25.1%
same,growth inhibition,[1]; at 100.0 µM,-50%
same,growth inhibition,[2]; at 1.2 µM,-30%
same,growth inhibition,[2]; at 3.7 µM,-20%
same,growth inhibition,[2]; at 11.0 µM,-19%
same,growth inhibition,[2]; at 33.0 µM,-21%
same,growth inhibition,[2]; at 100.0 µM,-23%
same,growth inhibition,[3]; [17],-21%
same,growth inhibition,[3]; [18],50%
same,growth inhibition,[3]; at 50.0 µM,60.5%
same,growth inhibition,[4]; at 1.2 µM,-4%
same,growth inhibition,[4]; at 3.7 µM,-15%
same,growth inhibition,[4]; at 11.0 µM,-11%
same,growth inhibition,[4]; at 33.0 µM,-23%
same,growth inhibition,[4]; at 100.0 µM,-15%
same,growth inhibition,[5]; [17],36%
same,growth inhibition,[5]; [18],10%
same,growth inhibition,[5]; at 50.0 µM,-9.05%
same,growth inhibition,[6]; at 1.2 µM,-19%
same,growth inhibition,[6]; at 3.7 µM,-22%
same,growth inhibition,[6]; [17],13%
same,growth inhibition,[6]; at 11.0 µM,-13%
same,growth inhibition,[6]; at 33.0 µM,5%
same,growth inhibition,[6]; [18],57%
same,growth inhibition,[6]; at 50.0 µM,63%
same,growth inhibition,[6]; at 100.0 µM,19%
same,growth inhibition,[7]; at 1.2 µM,-32%
same,growth inhibition,[7]; at 3.7 µM,-32%
same,growth inhibition,[7]; at 11.0 µM,-38%
same,growth inhibition,[7]; at 33.0 µM,-27%
same,growth inhibition,[7]; at 100.0 µM,-20%
same,growth inhibition,[8]; at 1.2 µM,-38%
same,growth inhibition,[8]; at 3.7 µM,-34%
same,growth inhibition,[8]; at 11.0 µM,-26%
same,growth inhibition,[8]; at 33.0 µM,-40%
same,growth inhibition,[8]; at 100.0 µM,-37%
same,growth inhibition,[9]; at 1.2 µM,-54%
same,growth inhibition,[9]; at 3.7 µM,-71%
same,growth inhibition,[9]; at 11.0 µM,-47%
same,growth inhibition,[9]; at 33.0 µM,-36%
same,growth inhibition,[9]; at 100.0 µM,-31%
same,growth inhibition,[10]; [17],100% (active)
same,growth inhibition,[10]; [18],100% (active)
same,growth inhibition,[10]; at 50.0 µM,19.2%
same,growth inhibition,[11]; at 1.2 µM,-60%
same,growth inhibition,[11]; at 3.7 µM,-56%
same,growth inhibition,[11]; at 11.0 µM,-29%
same,growth inhibition,[11]; at 33.0 µM,-38%
same,growth inhibition,[11]; at 100.0 µM,-43%
O=C(CNS(=O)(=O)Cc1ccccc1)NNc1ccccc1,growth inhibition,[12]; at 1.2 µM,-1%
same,growth inhibition,[12]; at 3.7 µM,2%
same,growth inhibition,[12]; at 11.0 µM,12%
same,growth inhibition,[12]; at 33.0 µM,35%
same,growth inhibition,[12]; at 100.0 µM,44%
same,growth inhibition,[13]; at 1.2 µM,-1%
same,growth inhibition,[13]; at 3.7 µM,5%
same,growth inhibition,[13]; at 11.0 µM,4%
same,growth inhibition,[13]; at 33.0 µM,23%
same,growth inhibition,[13]; at 100.0 µM,36%
same,growth inhibition,[14]; at 1.2 µM,2%
same,growth inhibition,[14]; at 3.7 µM,4%
same,growth inhibition,[14]; at 11.0 µM,22%
same,growth inhibition,[14]; at 33.0 µM,43%
same,growth inhibition,[14]; at 100.0 µM,58%
same,growth inhibition,[15]; at 1.2 µM,-1%
same,growth inhibition,[15]; at 3.7 µM,12%
same,growth inhibition,[15]; at 11.0 µM,14%
same,growth inhibition,[15]; at 33.0 µM,16%
same,growth inhibition,[15]; at 100.0 µM,16%
same,growth inhibition,[16]; at 1.2 µM,2%
same,growth inhibition,[16]; at 3.7 µM,4%
same,growth inhibition,[16]; [17],13%
same,growth inhibition,[16]; at 11.0 µM,9%
same,growth inhibition,[16]; at 33.0 µM,17%
same,growth inhibition,[16]; [18],64%
same,growth inhibition,[16]; at 50.0 µM,75.8% (active)
same,growth inhibition,[16]; at 100.0 µM,24%
same,growth inhibition,[1]; at 1.2 µM,-1%
same,growth inhibition,[1]; at 3.7 µM,0%
same,growth inhibition,[1]; [17],-3%
same,growth inhibition,[1]; at 11.0 µM,7%
same,growth inhibition,[1]; at 33.0 µM,14%
same,growth inhibition,[1]; [18],9%
same,growth inhibition,[1]; at 50.0 µM,62.5%
same,growth inhibition,[1]; at 100.0 µM,16%
same,growth inhibition,[2]; at 1.2 µM,0%
same,growth inhibition,[2]; at 3.7 µM,3%
same,growth inhibition,[2]; at 11.0 µM,6%
same,growth inhibition,[2]; at 33.0 µM,13%
same,growth inhibition,[2]; at 100.0 µM,20%
same,growth inhibition,[3]; [17],28%
same,growth inhibition,[3]; [18],71% (active)
same,growth inhibition,[3]; at 50.0 µM,63.6%
same,growth inhibition,[4]; at 1.2 µM,5%
same,growth inhibition,[4]; at 3.7 µM,5%
same,growth inhibition,[4]; at 11.0 µM,24%
same,growth inhibition,[4]; at 33.0 µM,39%
same,growth inhibition,[4]; at 100.0 µM,39%
same,growth inhibition,[6]; at 1.2 µM,1%
same,growth inhibition,[6]; at 3.7 µM,0%
same,growth inhibition,[6]; [17],5%
same,growth inhibition,[6]; at 11.0 µM,2%
same,growth inhibition,[6]; at 33.0 µM,8%
same,growth inhibition,[6]; [18],29%
same,growth inhibition,[6]; at 50.0 µM,69.3%
same,growth inhibition,[6]; at 100.0 µM,10%
same,growth inhibition,[7]; at 1.2 µM,1%
same,growth inhibition,[7]; at 3.7 µM,2%
same,growth inhibition,[7]; at 11.0 µM,11%
same,growth inhibition,[7]; at 33.0 µM,30%
same,growth inhibition,[7]; at 100.0 µM,38%
same,growth inhibition,[8]; at 1.2 µM,-4%
same,growth inhibition,[8]; at 3.7 µM,0%
same,growth inhibition,[8]; at 11.0 µM,5%
same,growth inhibition,[8]; at 33.0 µM,16%
same,growth inhibition,[8]; at 100.0 µM,24%
same,growth inhibition,[9]; at 1.2 µM,-1%
same,growth inhibition,[9]; at 3.7 µM,-1%
same,growth inhibition,[9]; at 11.0 µM,8%
same,growth inhibition,[9]; at 33.0 µM,36%
same,growth inhibition,[9]; at 100.0 µM,54%
same,growth inhibition,[10]; [17],71% (active)
same,growth inhibition,[10]; [18],90% (active)
same,growth inhibition,[10]; at 50.0 µM,40.1%
same,growth inhibition,[11]; at 1.2 µM,4%
same,growth inhibition,[11]; at 3.7 µM,5%
same,growth inhibition,[11]; at 11.0 µM,23%
same,growth inhibition,[11]; at 33.0 µM,63%
same,growth inhibition,[11]; at 100.0 µM,83% (active)
